Experimental findings from PubChem BioAssay are described below.

Structures are written as SMILES. Active and inactive are the calls of the source.

Test [1] can be described thus: small molecules captured by biotinylated probe aFSTL3 – biochemical, small-molecule microarray, fluorescence 635/667, stem cell growth factor project, primary screen (AID 1064).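 Note: measures binding of the biotinylated anti-FSTL3 antibody to printed compounds.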 The conditions noted are these: higher = more signal.
Test [2] is described as follows: binders from COS7 lysate, DM2A8 probe, primary screen, torsin A project, cell lysate, small-molecule microarray, fluorescence 635/667 (AID 1065). To be noted: higher = more signal, COS7 lysate expressing mutant human TOR1A.
Test [3] in a line: small molecules captured by biotinylated probe aFGF2 – biochemical, small-molecule microarray, fluorescence 635/667, stem cell growth factor project, primary screen (AID 1067).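 Note: measures binding of biotinylated aFGF2 protein to printed compounds on slides; z-score merges feature fluorescence and signal-to-noise across triplicate slides.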 To be noted: higher = more signal.
A short description of test [4]: small molecules captured by biotinylated probe aFGF10 – biochemical, small-molecule microarray, fluorescence 635/667, stem cell growth factor project, primary screen (AID 1071).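 Note: score merges 667 nm spot intensity and signal to noise from triplicate slides.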 To be noted: higher = more signal.
In test [5] the target is Neurogenic locus notch homolog protein 2 (Homo sapiens) (UniProt Q04721). Put plainly: small molecules binding Notch2 protein – biochemical, small-molecule microarray, 635 nm fluorescence, stem cell growth factors, primary screen (AID 1073). The conditions noted are these: higher = more signal.
Test [6] concerns the target Pro-neuregulin-1, membrane-bound isoform (Homo sapiens) (UniProt Q02297). The experiment in a line: small molecules binding neuregulin-1 protein – biochemical, small-molecule microarray, fluorescence 635/667, psychiatric disease protein project, primary screen (AID 1075).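 Note: score combines 667 nm spot fluorescence with signal to noise.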 To be noted: NRG1 binding, 635 nm fluorescence, higher = more signal.
Test [7] deals with Neuregulin-1 EGF-like domain. The experiment in a line: small molecules binding NRG1 EGF domain – biochemical, small-molecule microarray, 635 nm fluorescence, primary screen (AID 1081).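 Note: binding of the protein to compounds printed on small-molecule microarray slides.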 To be noted: higher = more signal.
Test [8] in a line: FRG1 expression reporter modulators in myotubes – cell-based, C2C12 myotubes, firefly/Renilla luciferase, luminescence, FRG1 inhibition for FSHD, primary screen (AID 1084). To be noted: FRG1 promoter luciferase, higher = more signal, called active from +8 up or from −8 down.
Test [9] is described as follows: small molecules captured by biotinylated probe aFST – biochemical, small-molecule microarray, fluorescence 635/667, stem cell growth factor project, primary screen (AID 1086).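 Note: score merges 667 nm fluorescence with signal-to-noise of each printed compound spot.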 The conditions noted are these: higher = more signal.
Test [10] is described as follows: binders of probe aHhip on microarray, primary screen, stem cell growth factor project, biochemical, small-molecule microarray, fluorescence 635/667 (AID 1087).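 Note: score merges spot fluorescence at 667nm with spot signal to noise ratio.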 To be noted: higher = more signal.
Test [11] has as its system PRMT1 (protein arginine N-methyltransferase 1). The experiment in a line: small molecules binding arginine methyltransferase PRMT1 – biochemical, small-molecule microarray, 635 nm fluorescence, primary screen (AID 1088).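 Note: binding of Prmt1 protein to compounds spotted on small-molecule microarray slides.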 To be noted: higher = more signal.
A short description of test [12]: growth effects on S. cerevisiae YJM789 – YJM789 clinical isolate, OD600, 24 h, basal, primary screen (AID 1089).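 Note: growth of clinical yeast isolate S. cerevisiae YJM 789 seeded 1000 cells per well; test concentration not given here.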 The conditions noted are these: higher = more signal, called active from +8 up or from −8 down.
Test [13] is described as follows: S. pombe growth modifiers, basal conditions – strain 972, OD600, 24 h, no modulator, primary screen (AID 1090).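 Note: basal condition with compound alone and no growth modifier present; test concentration not given here.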 The conditions noted are these: S. pombe 972 growth, higher = more signal, called active from +8 up or from −8 down.
A short description of test [14]: budding yeast growth modifiers under rapamycin – strain BY4716, OD600, 96 h, primary screen (AID 1091). Note: test concentration not given here. To be noted: S. cerevisiae BY4716 + rapamycin, higher = more signal, called active from +8 up or from −8 down.
Test [15] has as its target Torsin-1A-interacting protein 2 (Homo sapiens) (UniProt Q8NFQ8). The experiment in a line: small molecules binding lysate-expressed LULL1 – cell lysate, human LULL1 lysate, 635/667 nm fluorescence, primary screen (AID 1092).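 Note: score merges per-feature 667 nm fluorescence with signal-to-noise.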 The conditions noted are these: small-molecule microarray, hLULL1 lysate binding, 635 nm fluorescence; higher = more signal.
Test [16] in a line: optical density change of DRC41 E. coli – strain DRC41, OD650, 24 h, E. coli filamentation project, primary screen (AID 1093).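 Note: MC1000 strain lacking acrAB efflux and sulA so SOS filamentation is blocked; test concentration not given here.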 To be noted: E. coli DRC41 growth, higher = more signal, called active from +8 up or from −8 down.
Test [17] in a line: probe aLefty2 binding to arrayed compounds – biochemical, biotinylated probe, 635/667 nm fluorescence, primary screen (AID 1094).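 Note: score merges spot fluorescence near 667 nm with spot signal-to-noise ratio.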 To be noted: small-molecule microarray, higher = more signal.
Test [18] concerns Noggin (protein binding on small-molecule microarray). The experiment in a line: small molecules binding Noggin protein – biochemical, 635/667 nm fluorescence, primary screen (AID 1095).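 Note: score merges 667 nm feature fluorescence with signal to noise over triplicate slides.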 To be noted: 635 nm fluorescence, higher = more signal.
In test [19] the target is Neurogenic locus notch homolog protein 3 (Homo sapiens) (UniProt Q9UM47). The experiment in a line: small molecules binding NOTCH3 protein – biochemical, 635/667 nm fluorescence, primary screen (AID 1096). The conditions noted are these: small-molecule microarray, 635 nm fluorescence, higher = more signal.
Chain of Neurogenic locus notch homolog protein 3 (Homo sapiens) (Q9UM47 whole entry, looked up): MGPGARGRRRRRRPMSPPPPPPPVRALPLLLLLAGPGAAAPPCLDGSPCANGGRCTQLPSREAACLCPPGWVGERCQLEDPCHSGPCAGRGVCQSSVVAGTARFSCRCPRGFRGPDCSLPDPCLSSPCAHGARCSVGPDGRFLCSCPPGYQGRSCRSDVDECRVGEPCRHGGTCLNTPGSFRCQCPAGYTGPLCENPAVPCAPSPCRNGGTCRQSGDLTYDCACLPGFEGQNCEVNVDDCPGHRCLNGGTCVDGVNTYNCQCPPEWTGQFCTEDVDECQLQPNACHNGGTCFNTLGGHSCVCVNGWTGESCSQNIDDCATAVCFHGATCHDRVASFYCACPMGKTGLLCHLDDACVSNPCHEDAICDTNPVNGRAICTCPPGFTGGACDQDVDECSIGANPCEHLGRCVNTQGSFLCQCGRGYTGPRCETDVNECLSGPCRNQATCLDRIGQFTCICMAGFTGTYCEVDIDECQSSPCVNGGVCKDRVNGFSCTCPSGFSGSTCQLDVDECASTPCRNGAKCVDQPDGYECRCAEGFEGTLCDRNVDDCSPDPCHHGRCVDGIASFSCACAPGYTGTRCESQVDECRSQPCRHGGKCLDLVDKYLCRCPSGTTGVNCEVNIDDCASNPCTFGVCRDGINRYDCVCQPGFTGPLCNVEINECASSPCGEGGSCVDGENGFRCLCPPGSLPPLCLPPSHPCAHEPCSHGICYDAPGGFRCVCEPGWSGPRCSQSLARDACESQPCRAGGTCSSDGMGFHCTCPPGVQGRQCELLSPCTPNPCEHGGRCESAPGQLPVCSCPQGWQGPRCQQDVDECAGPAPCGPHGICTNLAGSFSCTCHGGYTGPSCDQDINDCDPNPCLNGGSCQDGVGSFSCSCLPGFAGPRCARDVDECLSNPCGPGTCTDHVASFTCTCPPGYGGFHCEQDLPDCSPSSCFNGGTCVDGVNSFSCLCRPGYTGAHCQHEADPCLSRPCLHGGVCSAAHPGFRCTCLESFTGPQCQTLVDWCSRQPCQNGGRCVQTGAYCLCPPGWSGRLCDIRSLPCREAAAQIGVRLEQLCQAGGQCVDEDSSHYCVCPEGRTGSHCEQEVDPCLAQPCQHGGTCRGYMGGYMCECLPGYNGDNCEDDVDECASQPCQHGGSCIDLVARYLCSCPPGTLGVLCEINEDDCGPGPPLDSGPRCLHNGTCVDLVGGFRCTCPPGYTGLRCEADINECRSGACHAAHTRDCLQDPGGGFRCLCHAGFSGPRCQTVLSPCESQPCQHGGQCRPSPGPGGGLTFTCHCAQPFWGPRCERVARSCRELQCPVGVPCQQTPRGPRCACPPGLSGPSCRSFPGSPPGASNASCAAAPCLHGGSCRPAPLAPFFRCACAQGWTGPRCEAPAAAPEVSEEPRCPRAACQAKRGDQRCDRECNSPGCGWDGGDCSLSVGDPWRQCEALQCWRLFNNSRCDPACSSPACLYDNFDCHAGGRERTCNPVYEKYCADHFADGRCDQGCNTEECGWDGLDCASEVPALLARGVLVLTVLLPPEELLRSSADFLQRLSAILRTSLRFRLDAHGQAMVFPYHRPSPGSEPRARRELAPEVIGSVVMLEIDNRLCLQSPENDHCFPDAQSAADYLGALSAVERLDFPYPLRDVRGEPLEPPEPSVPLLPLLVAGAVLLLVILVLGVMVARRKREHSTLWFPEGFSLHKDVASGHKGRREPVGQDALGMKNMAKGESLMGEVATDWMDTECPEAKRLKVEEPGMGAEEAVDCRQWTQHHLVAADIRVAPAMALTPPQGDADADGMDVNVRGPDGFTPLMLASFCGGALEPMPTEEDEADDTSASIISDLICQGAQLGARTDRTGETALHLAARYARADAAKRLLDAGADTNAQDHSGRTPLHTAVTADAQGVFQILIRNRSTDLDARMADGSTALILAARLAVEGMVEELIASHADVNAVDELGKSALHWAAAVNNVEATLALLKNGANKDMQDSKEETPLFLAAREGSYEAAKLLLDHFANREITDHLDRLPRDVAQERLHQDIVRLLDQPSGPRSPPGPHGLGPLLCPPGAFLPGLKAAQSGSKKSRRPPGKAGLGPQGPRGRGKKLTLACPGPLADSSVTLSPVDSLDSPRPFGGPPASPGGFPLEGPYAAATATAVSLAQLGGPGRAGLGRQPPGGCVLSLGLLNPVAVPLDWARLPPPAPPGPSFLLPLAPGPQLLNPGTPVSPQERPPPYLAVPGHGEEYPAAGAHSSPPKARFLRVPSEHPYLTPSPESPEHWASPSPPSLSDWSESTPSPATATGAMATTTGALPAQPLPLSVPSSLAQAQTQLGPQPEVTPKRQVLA
Test [20] can be described thus: probe aEGFR binding to arrayed compounds – biochemical, biotinylated probe, 635/667 nm fluorescence, primary screen (AID 1097).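 Note: probe is a biotinylated anti-EGFR antibody binding compounds printed on slides; score combines fluorescence near 667 nm and signal to noise of each spot.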 To be noted: small-molecule microarray, higher = more signal.

Chain of Pro-neuregulin-1, membrane-bound isoform (Homo sapiens) (Q02297 whole entry, looked up, the tested form may be a part, canonical isoform): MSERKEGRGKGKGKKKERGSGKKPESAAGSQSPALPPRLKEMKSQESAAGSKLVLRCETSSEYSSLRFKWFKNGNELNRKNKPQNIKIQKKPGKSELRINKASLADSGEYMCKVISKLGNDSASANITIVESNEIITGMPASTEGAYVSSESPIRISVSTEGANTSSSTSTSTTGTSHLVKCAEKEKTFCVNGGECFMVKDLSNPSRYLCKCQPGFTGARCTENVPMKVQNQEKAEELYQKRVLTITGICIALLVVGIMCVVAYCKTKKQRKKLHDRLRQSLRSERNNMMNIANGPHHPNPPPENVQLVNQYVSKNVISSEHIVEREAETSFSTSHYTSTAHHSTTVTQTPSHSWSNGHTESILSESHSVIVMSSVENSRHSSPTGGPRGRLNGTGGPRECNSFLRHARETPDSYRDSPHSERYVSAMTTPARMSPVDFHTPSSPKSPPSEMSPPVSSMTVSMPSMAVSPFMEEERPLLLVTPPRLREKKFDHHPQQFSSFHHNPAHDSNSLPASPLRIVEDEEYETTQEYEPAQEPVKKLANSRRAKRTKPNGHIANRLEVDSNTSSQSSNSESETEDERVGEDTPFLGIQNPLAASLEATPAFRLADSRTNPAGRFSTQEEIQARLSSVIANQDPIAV
Chain of Torsin-1A-interacting protein 2 (Homo sapiens) (Q8NFQ8 whole entry, looked up): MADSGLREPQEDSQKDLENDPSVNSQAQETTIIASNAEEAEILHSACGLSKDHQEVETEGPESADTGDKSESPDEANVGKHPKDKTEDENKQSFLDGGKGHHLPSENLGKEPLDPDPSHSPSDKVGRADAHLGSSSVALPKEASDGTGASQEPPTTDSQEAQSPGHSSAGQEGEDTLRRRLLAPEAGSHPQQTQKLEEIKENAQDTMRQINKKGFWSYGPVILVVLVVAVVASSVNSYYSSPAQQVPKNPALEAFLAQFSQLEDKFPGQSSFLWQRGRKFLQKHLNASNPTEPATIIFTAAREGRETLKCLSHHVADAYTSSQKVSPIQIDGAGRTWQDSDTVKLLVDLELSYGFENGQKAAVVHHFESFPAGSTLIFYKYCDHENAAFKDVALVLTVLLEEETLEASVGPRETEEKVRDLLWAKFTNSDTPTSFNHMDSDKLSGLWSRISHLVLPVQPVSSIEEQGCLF

On to `C[C@]1(C(=O)NC2CC2)c2ccccc2C(=O)N(Cc2ccccc2)[C@H]1c1ccc(CO)cc1`, for which the composite z-score in [1] is 0.942; in test [2] it was -0.729; in test [3], -0.116; in test [4] it was -0.796; in [5], -0.956; in test [6], -0.145. Moreover, the composite z-score in test [7] was 0.659; in test [9], -0.346; in test [10], -0.511; in [11] it was -1.09; in [15] it was -0.488; in [17] it was -0.0873. Further, the composite z-score in test [18] was -0.918; in test [19], -1.59; in test [20] it was -0.278. Also, the z-score was -1.69 (inactive) in [8]; -0.653 (inactive) in test [12]; -1.75 (inactive) in [13]; -0.785 (inactive) in test [14]; 1.84 (inactive) in test [16].
With `COCCOC(=O)N1C(=O)[C@@]2(c3cc(C#CC4=CCCCC4)ccc31)[C@H](c1ccc(OCCO)cc1)N1[C@H](c3ccccc3)[C@H](c3ccccc3)OC(=O)[C@H]1[C@@H]2C(=O)N1CCN(c2ncccn2)CC1`, the composite z-score in [1] came to 0.0516; in [2], 0.504; in [3], 0.0664; in [4], 0.874; in test [5], 1.31; in test [6] it was 0.521. Also, the composite z-score in test [7] came to 1.05; in test [9] it was 0.59; in [10] it was 0.0053; in [11], 1.46; in test [15] it was 1.73; in [17], 0.0444. Also, the values for the composite z-score in [18], in test [19] and in [20] were 0.788, 1.1 and 0.0289, respectively. The z-score is -0.64 (inactive) in [8]; 0.372 (inactive) in test [12]; 1.23 (inactive) in test [13]; 3.64 (inactive) in test [14]; 1.37 (inactive) in test [16].
On to `COc1ccc(CCNC(=O)[C@@]2(Sc3ccc(C)cc3)CC(=O)N(C3Cc4ccccc4C3)[C@@H]2c2ccc(CO)cc2)cc1`, for which the composite z-score in test [1] is 0.183; in test [2], 0.737; in [3], 0.153; in [4] it was -0.0334; in test [5] it was 1.43; in test [6], 0.591. Further, the composite z-score in [7] was determined as 1.29; in test [9], 0.384; in [10], 0.866; in test [11] it was 1.54; in [15], 1.88; in [17] it was 0.0511. Besides, the results for the composite z-score in test [18], in [19] and in test [20] were 2.07, 1.02 and 0.0707, respectively. Moreover, the z-score in test [8] was -3.33 (inactive); in test [12] it was 0.593 (inactive); in test [13] it was -0.468 (inactive); in [14], 0.707 (inactive); in test [16], -1.79 (inactive).
As for `O=C(CS)NCCCCCNC(=O)[C@@H]1C[C@@H]2C(=O)N3CCC[C@H]3C(=O)N2[C@@H]1c1cccc(OCCO)c1`, the composite z-score was 0.511 in test [1]; 1.59 in [2]; -0.106 in test [3]; 0.051 in test [4]; -0.377 in [5]; 1.19 in test [6]. Further, the composite z-score in test [7] is 1.43; in [9], -0.599; in [10] it was -0.166; in test [11] it was 1.07; in [15] it was 2.74; in test [17], -0.0998. Moreover, the composite z-score in test [18] was 0.102; in test [19] it was 0.0995; in test [20] it was -0.0828. Moreover, the z-score was 0.174 (inactive) in test [8]; 0.147 (inactive) in [12]; 0.793 (inactive) in test [13]; -0.153 (inactive) in [14]; -1.01 (inactive) in test [16].
`C[C@@H]1ON(c2ccc(C(=O)OC(C)(C)C)cc2)[C@H](c2ccc(O)cc2)[C@H]1C(=O)N1C(=O)OC[C@H]1Cc1ccccc1`: the composite z-score was -0.521 in test [1]; 0.707 in test [2]; -0.109 in test [3]; 0.8 in [4]; 1.37 in test [5]; 0.803 in test [6]. For the same molecule, the composite z-score in test [7] was 1.05; in test [9], 0.236; in [10] it was -0.0645; in test [11], 1.56; in [15] it was 1.24; in test [17], -0.146. The composite z-score in [18] was 0.525; in [19], 1.12; in test [20] it was -0.0333. In addition, the z-score in test [8] is 0.0087 (inactive); in test [12], 0.465 (inactive); in test [13] it was -0.29 (inactive); in test [14] it was 1.84 (inactive); in test [16], -0.63 (inactive).
